A short description of experiment [1]: ATG_CRE_CIS: Attagene CIS-FACTORIAL HepG2 Assay for human cAMP Responsive Element (CRE) binding protein 3 (AID 2282926). As to conditions: HepG2 CRE cis-reporter, Attagene multiplexed mRNA; actives raise or lower the signal. The essentials: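 Human liver HepG2, transient MRTU transfection, 24 h compound exposure. Total RNA → oligo(dT) RT → PCR → 6-FAM primer extension → HpaI cut → CE. Activity called both directions vs DMSO.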

In experiment [2] the target is CCAAT/enhancer-binding protein beta (Homo sapiens) (UniProt P17676). Nature of the experiment: ATG_C_EBP_CIS: Attagene CIS-FACTORIAL HepG2 Assay for human CCAAT/Enhancer Binding Protein (C/EBP) beta (AID 2282927). To be noted: HepG2 Attagene cis-factorial transcription factor reporter; actives raise or lower the signal. The essentials: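 Transiently transfected HepG2 (MRTU library, endogenous TF-driven promoters); 24 h dosing; total RNA → oligo(dT) RT → PCR → 6-FAM primer extension → HpaI digest → CE; fit bidirectionally vs DMSO.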
Sequence of CCAAT/enhancer-binding protein beta (Homo sapiens) (P17676 whole entry, looked up): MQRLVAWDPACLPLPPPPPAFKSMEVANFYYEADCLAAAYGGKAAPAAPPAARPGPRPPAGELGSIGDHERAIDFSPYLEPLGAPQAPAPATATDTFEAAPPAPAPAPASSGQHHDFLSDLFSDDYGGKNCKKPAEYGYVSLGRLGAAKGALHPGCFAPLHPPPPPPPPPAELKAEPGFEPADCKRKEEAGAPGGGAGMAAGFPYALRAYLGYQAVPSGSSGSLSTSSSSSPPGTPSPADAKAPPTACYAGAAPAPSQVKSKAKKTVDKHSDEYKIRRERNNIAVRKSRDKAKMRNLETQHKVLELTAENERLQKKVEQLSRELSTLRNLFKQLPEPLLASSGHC

Experiment [3] in a line: ATG_CMV_CIS: Attagene CIS-FACTORIAL HepG2 Assay for human CMV (Internal Marker) (AID 2282928).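 Also: endpoint acts as a background internal control marker rather than a target.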 As to conditions: HepG2 CMV promoter reporter, transcription factor profiling; actives raise or lower the signal. In short, it runs like this: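 CMV internal-marker background readout in transiently transfected HepG2 cells bearing cis-regulated reporter units. Reporter mRNA is measured 24 h after dosing by RT-PCR and capillary electrophoresis, with bidirectional fitting against DMSO.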

Experiment [4] is described as follows: ATG_DR4_LXR_CIS: Attagene CIS-FACTORIAL HepG2 Assay for human Liver X Receptor (LXR), DR4 submotif (AID 2282929). As to conditions: HepG2 Attagene DR4 cis-reporter, mRNA transcription; actives raise or lower the signal. The essentials:
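HepG2 cells transiently transfected with cis-promoter-driven multiplexed reporter units (DR4 element) were dosed for 24 h. Reporter mRNA was quantified by RT-PCR, fluorescent primer extension, HpaI digestion and capillary electrophoresis; bidirectional fitting versus DMSO baseline.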

Experiment [5] can be described thus: ATG_AP_1_CIS: Attagene CIS-FACTORIAL HepG2 Assay for human Activator Protein 1 (AP-1) (AID 2282931). As to conditions: HepG2 Attagene cis-factorial AP-1 reporter mRNA; actives raise or lower the signal. The essentials: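 HepG2 cells transiently transfected with cis-element-driven multiplex reporter units; 24 h compound exposure. Reporter mRNA quantified by RT-PCR, FAM-labelled fragments resolved by capillary electrophoresis; bidirectional fit versus DMSO baseline.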

A short description of experiment [6]: ATG_AP_2_CIS: Attagene CIS-FACTORIAL HepG2 Assay for human Activator Protein 2 (AP-2) (AID 2282932). To be noted: HepG2 AP-2 cis-reporter, Attagene transcription factor profiling; actives raise or lower the signal. In short, it runs like this:
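Multiplexed mRNA reporter assay in HepG2: cis-regulated units report endogenous factor activity after 24 h treatment. Fluorescence from capillary electrophoresis of RT-PCR products gives the signal, with DMSO as baseline.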

Experiment [7] in a line: ATG_BRE_CIS: Attagene CIS-FACTORIAL HepG2 Assay for human Bone Morphogenetic Protein (BMP) Response Element (BRE) (AID 2282933). To be noted: HepG2 BMP response element reporter, Attagene transcription factor profiling; actives raise or lower the signal. In short, it runs like this:
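After a 24 h chemical treatment, transiently transfected HepG2 cells were lysed for RNA; reporter transcripts were quantified by fluorescent RT-PCR and capillary electrophoresis, normalised to DMSO.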

In experiment [8] the target is Transcription factor E2F1 (Homo sapiens) (UniProt Q01094). Nature of the experiment: ATG_E2F_CIS: Attagene CIS-FACTORIAL HepG2 Assay for human E2F Transcription Factor 1 (AID 2282935). To be noted: HepG2 Attagene cis-reporter, E2F reporter RNA transcripts; actives raise or lower the signal. The essentials: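 Measures reporter transcript levels via RT-PCR with capillary electrophoresis detection in HepG2 cells harboring cis-regulated reporter units; 24 h post-dose; bidirectional curve fitting with DMSO as baseline.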
Sequence of Transcription factor E2F1 (Homo sapiens) (Q01094 whole entry, looked up): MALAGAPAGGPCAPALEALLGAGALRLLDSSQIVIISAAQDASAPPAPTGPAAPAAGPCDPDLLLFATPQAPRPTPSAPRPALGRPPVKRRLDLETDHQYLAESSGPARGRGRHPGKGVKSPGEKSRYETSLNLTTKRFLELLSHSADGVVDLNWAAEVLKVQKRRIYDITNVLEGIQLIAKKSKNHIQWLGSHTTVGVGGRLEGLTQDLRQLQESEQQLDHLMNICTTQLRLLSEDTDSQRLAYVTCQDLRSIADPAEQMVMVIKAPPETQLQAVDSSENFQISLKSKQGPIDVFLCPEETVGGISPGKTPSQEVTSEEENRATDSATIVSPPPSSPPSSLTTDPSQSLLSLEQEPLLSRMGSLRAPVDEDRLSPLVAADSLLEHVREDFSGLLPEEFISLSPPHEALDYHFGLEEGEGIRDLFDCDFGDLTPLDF

A short description of experiment [9]: ATG_E_Box_CIS: Attagene CIS-FACTORIAL HepG2 Assay for human Enhancer Box (E-box) (AID 2282936). As to conditions: HepG2 E-box cis-reporter transcription, actives raise or lower the signal. The essentials:
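First, HepG2 cells receive multiple cis-regulated reporter constructs by transient transfection. Next, chemicals are applied for 24 h. Finally, reporter mRNA is quantified via RT-PCR and capillary electrophoresis, with DMSO as baseline.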

Experiment [10] in a line: ATG_M_61_CIS: Attagene CIS-FACTORIAL HepG2 Assay for M61 Transcription Factor (Internal Marker) (AID 2282937). To be noted: HepG2 Attagene CIS-FACTORIAL M61 internal marker reporter; actives raise or lower the signal. The essentials:
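HepG2 cells transiently transfected with cis-element-driven multiple reporter transcription units, dosed for 24 h. Reporter mRNA measured by RT-PCR, 6-FAM primer-extension labelling, HpaI digestion and capillary electrophoresis; bidirectional fit versus DMSO baseline.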

Experiment [11] is described as follows: ATG_EGR_CIS: Attagene CIS-FACTORIAL HepG2 Assay for human Early Growth Response 1 (EGR1) (AID 2282938). To be noted: HepG2 Attagene CIS-FACTORIAL EGR reporter mRNA; actives raise or lower the signal. In short, it runs like this: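 HepG2 cells transiently transfected with cis-promoter-driven multiplexed reporter transcription units; reporter mRNA measured 24 h after compound dosing by RT-PCR, 6-FAM primer extension, HpaI digestion and capillary electrophoresis. Bidirectional fit versus DMSO baseline.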

Experiment [12] can be described thus: ATG_Ets_CIS: Attagene CIS-FACTORIAL HepG2 Assay for human Erythroblast Transformation Specific (ETS) (AID 2282941). As to conditions: HepG2 ETS cis-reporter transcription, actives raise or lower the signal. The essentials:
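HepG2 cells transfected with multiple cis-regulated reporter units measuring endogenous ETS-driven transcription, 24 h after dosing. Reporter mRNA quantified by RT-PCR with capillary electrophoresis; bidirectional fit relative to DMSO.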

The nature of experiment [13]: ATG_FoxO_CIS: Attagene CIS-FACTORIAL HepG2 Assay for human Forkhead box O (FoxO) (AID 2282943). To be noted: HepG2 Attagene cis-reporter, FoxO element, mRNA; actives raise or lower the signal. The essentials:
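Read-out: fluorescence of 6-FAM-labelled reporter cDNA fragments resolved by capillary electrophoresis. Transiently transfected HepG2 cells were dosed for 24 h; activity fitted in both directions relative to DMSO controls.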

Experiment [14] can be described thus: ATG_GATA_CIS: Attagene CIS-FACTORIAL HepG2 Assay for human GATA Binding Protein (AID 2282944). To be noted: HepG2 GATA cis-element reporter, Attagene multiplex mRNA; actives raise or lower the signal. The essentials:
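Measures endogenous transcription factor-driven reporter mRNA in HepG2 cells transiently carrying cis-regulated constructs. 24 h dosing; RNA via oligo(dT) reverse transcription, PCR, HpaI digestion, capillary electrophoresis; fitted relative to DMSO.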

Experiment [15] in a line: ATG_GLI_CIS: Attagene CIS-FACTORIAL HepG2 Assay for human Zinc Finger Protein GLI1 (AID 2282945). To be noted: HepG2, Attagene cis-factorial reporter mRNA, GLI element; actives raise or lower the signal. In short, it runs like this: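 Transiently transfected HepG2 cells report endogenous transcription factor activity via cis-element-driven reporter units. After 24 h compound exposure, reporter mRNA was measured by RT-PCR with capillary electrophoresis; bidirectional fitting against DMSO baseline.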

Experiment [16] in a line: ATG_ISRE_CIS: Attagene CIS-FACTORIAL HepG2 Assay for human Interferon Regulatory Factor 1 (IRF1) binding to an Interferon-Stimulated Response Element (ISRE) (AID 2282948). As to conditions: HepG2 ISRE cis-reporter (Attagene), mRNA transcription readout; actives raise or lower the signal. In short, it runs like this: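 Transiently transfected HepG2 cells carrying cis-element reporter units, dosed 24 hours. Reporter mRNA quantified by RT-PCR, fluorescent primer extension, HpaI digestion and capillary electrophoresis. Bidirectional fitting relative to DMSO.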

Experiment [17] can be described thus: ATG_M_32_CIS: Attagene CIS-FACTORIAL HepG2 Assay for M32 Transcription Factor (Internal Marker) (AID 2282949).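 Also: background control marker of the multiplexed CIS panel rather than a real target.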 To be noted: HepG2 Attagene cis-factorial M32 reporter, mRNA; actives raise or lower the signal. The essentials: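 Following 24 h chemical exposure of HepG2 cells transiently expressing cis-promoter reporter constructs, reporter transcript levels were determined by RT-PCR with fluorescent labelling and capillary electrophoresis, then fitted bidirectionally against DMSO.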

Experiment [18] is described as follows: ATG_M_06_CIS: Attagene CIS-FACTORIAL HepG2 Assay for M06 Transcription Factor (Internal Marker) (AID 2282950). As to conditions: HepG2 Attagene CIS-FACTORIAL M06 internal marker reporter; actives raise or lower the signal. The essentials:
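One of many multiplexed endpoints: HepG2 reporter mRNA after 24 h dosing, detected by RT-PCR and capillary electrophoresis fluorescence; gain or loss of signal analysed against DMSO.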

Experiment [19] concerns the target Paired box protein Pax-6 (Homo sapiens) (UniProt P26367). As to the kind of experiment: ATG_Pax6_CIS: Attagene CIS-FACTORIAL HepG2 Assay for human Paired Box 6 (PAX6) (AID 2282956). As to conditions: HepG2 CIS-FACTORIAL PAX6 reporter transcription, RNA readout; actives raise or lower the signal. In short, it runs like this:
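HepG2 cells transiently transfected with cis-promoter-driven multiplexed reporter units sensing endogenous transcription factor activity; 24 h chemical exposure. Reporter mRNA quantified by RT-PCR, 6-FAM labelling, HpaI digestion and capillary electrophoresis; bidirectional fit versus DMSO baseline.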

The nature of experiment [20]: ATG_PXRE_CIS: Attagene CIS-FACTORIAL HepG2 Assay for human Pregnane X Receptor Element (PXRE) (AID 2282957). As to conditions: HepG2 Attagene CIS-FACTORIAL PXRE reporter, mRNA; actives raise or lower the signal. The essentials:
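Transfect HepG2 with MRTUs (cis promoter elements); dose chemical, incubate 24 h; isolate RNA, RT with oligo(dT), PCR, 6-FAM label, HpaI cut, CE. Gain/loss fit vs DMSO.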

Active and inactive are the calls of the source. The calls were made as follows: active = hit-call score of the fitted dose curve at least 0.9, where 1 is the maximum; inactive = score below 0.9.

Here are results for four compounds from PubChem BioAssay (EPA / NIEHS).

Sequence of Paired box protein Pax-6 (Homo sapiens) (P26367 whole entry, looked up): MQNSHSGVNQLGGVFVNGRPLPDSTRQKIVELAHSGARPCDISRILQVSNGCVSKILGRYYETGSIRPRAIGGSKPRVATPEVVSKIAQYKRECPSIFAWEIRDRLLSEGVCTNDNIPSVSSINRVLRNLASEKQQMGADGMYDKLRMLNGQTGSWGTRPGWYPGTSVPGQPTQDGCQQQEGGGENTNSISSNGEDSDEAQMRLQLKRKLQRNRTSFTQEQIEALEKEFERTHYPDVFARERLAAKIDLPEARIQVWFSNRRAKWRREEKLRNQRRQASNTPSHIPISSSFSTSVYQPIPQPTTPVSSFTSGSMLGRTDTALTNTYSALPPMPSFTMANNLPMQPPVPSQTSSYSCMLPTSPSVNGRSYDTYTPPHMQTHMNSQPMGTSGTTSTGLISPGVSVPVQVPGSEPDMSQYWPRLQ

By AC50 is commonly meant the concentration at which the activity in the assay is half-maximal. Turning to `CC1=CCCC(C)(C)C12CCC(C)O2` (stereo not given), the compound was classed as inactive in experiment [1], in experiment [2], in [3], in experiment [4], in experiment [5] and in [6]. For the same compound, the outcome in experiment [7], in experiment [8], in [9], in experiment [10], in experiment [11] and in experiment [12] was inactive. Moreover, the compound was classed as inactive in experiment [13], in experiment [14], in experiment [15], in experiment [16], in experiment [17] and in [18]. Also, in experiment [19], the compound was classed as inactive. The AC50 in [20] was 1.28 µM (active).

As to `[O-][n+]1ccc(Cl)cc1`, the compound was classed as inactive in experiment [1], in experiment [2], in experiment [3], in experiment [4], in experiment [5] and in experiment [6]. Besides, the compound was classed as inactive in experiment [7], in experiment [8], in experiment [9], in [10], in experiment [11] and in experiment [12]. The call in [13], in [14], in experiment [15], in experiment [16], in experiment [17] and in experiment [18] was inactive. Moreover, the result in experiment [19] and in [20] was inactive.

For the compound `c1ccc(CNc2ncnc3nc[nH]c23)cc1`, the compound was called inactive in [1], in experiment [2], in [3], in experiment [4], in experiment [5] and in [6]. For the same compound, the outcome in [7], in experiment [8], in experiment [9], in experiment [10], in experiment [11] and in experiment [12] was inactive. Moreover, the compound was classed as inactive in [13], in [14], in experiment [15], in experiment [16], in [17] and in experiment [18]. Moreover, the outcome in [19] and in experiment [20] was inactive.

For the compound `CC(=O)OC(C)(C)Cc1ccccc1`, the compound was called inactive in [1], in experiment [2], in experiment [3], in experiment [4], in experiment [5] and in experiment [6]. For the same compound, the result in [7], in experiment [8], in experiment [9], in [10], in experiment [11] and in experiment [12] was inactive. Further, the compound was classed as inactive in experiment [13], in experiment [14], in [15], in [16], in [17] and in [18]. The result in experiment [19] and in experiment [20] was inactive.
